Source: PubChem BioAssay
A number with no mark means an inactive call. Calls of active or inactive are those of the source.

Test: PSAC antagonists in infected red cells, primary screen, cell-based, P. falciparum Indochina, OD700, 1 h (AID 1154)
Settings: P. falciparum Indochina infected RBC osmotic lysis, higher = more signal, called active from +8 up or from −8 down

With `CCOC(=O)[C@H](Cc1ccccc1)NC(=O)CCC1CC(OC(=O)NCc2cccc3ccccc23)CC2(CCCC(COC(=O)NCc3cccc(C(F)(F)F)c3)O2)O1` (stereo partly specified) the z-score was 18.5 (active).
With `COC(=O)[C@@H]1CC[C@H](C)[C@@H](c2ccc(C)cc2)N1C(=O)c1ccc(C=NO[C@H](C)c2cn([C@H](CO)Cc3ccccc3)nn2)cc1` the z-score was 18.8 (active).
With `COc1ccc(O[C@H]2C=C[C@@H](c3ccccc3)O[C@@H]2CON=CC[C@@H]2C=C[C@H](OC(C)=O)[C@@H](COC(C)=O)O2)cc1` the z-score was 8.95 (active).
For `COc1ccc(COC(=O)NN=C2C[C@@H](O)[C@@H](O)[C@@H]3[C@@H]4C(=O)N(C5CCCCC5)C(=O)[C@@H]4CC[C@H]23)cc1`, the z-score was 9.99 (active).
For `O=C1CCCC=C1C(CCc1ccccc1)OC(=O)c1ccc(Br)cc1` (stereo unspecified), the z-score was 10.6 (active).
With `CCN1C(=O)[C@@H]2[C@H]3C(=CC[C@@H]2C1=O)C1(OCCCO1)[C@H]1O[C@H]1[C@H]3O` the z-score was 27.2 (active).
For `C[C@@H](c1ccccc1)N1C(=O)[C@H]2[C@H]3[C@H](O)[C@H](O)CC(=NOCc4ccccc4)[C@H]3CC[C@H]2C1=O`, the z-score was 31.6 (active).
With `CCOC(=O)[C@H](Cc1ccccc1)NC(=O)CCC1CC(OC(=O)NCc2cccc3ccccc23)CC2(CCCC(COC(=O)NCC(c3ccccc3)c3ccccc3)O2)O1` (stereo partly specified) the z-score was 9.16 (active).

First: COC(=O)CC=C[C@@H](C)[C@@H](C=NOC(C)CN1CCCc2nc(C)c(C)cc21)OC (stereo partly specified)
Second: CCOC(=O)[C@H](CC(C)C)NC(=O)CCC1CC(OC(=O)NCc2cccc3ccccc23)CC2(CCCC(COC(=O)NCCOC)O2)O1 (stereo partly specified)
The z-score of the first is higher: 0.378 for the first, -0.137 for the second.

First: CO[C@@H]1C=CCC(=O)N[C@@H](C)C(=O)OC[C@@H](OC)[C@H](C)CCCC(=O)OC[C@H]1C
Second: CO[C@H]1COC(=O)CC=C[C@H](C)[C@@H](OC)COC(=O)[C@@H](C)NC(=O)CC=C[C@@H]1C
The z-score of the first is lower: -1.15 for the first, -0.848 for the second.

First: COc1ccc(O[C@H]2C=C[C@@H](c3ccccc3)O[C@@H]2CON=C(C)C)cc1
Second: COc1ccc(O[C@H]2C=C[C@@H](c3ccccc3)O[C@@H]2COC(=O)CCC(C)=NO[C@@H]2O[C@H](COC(C)=O)[C@@H](OC(C)=O)[C@H](OC(C)=O)[C@H]2OC(C)=O)cc1
The z-score of the first is lower: 0.288 for the first, 1.73 for the second.

First: CCCCC#C[C@@H]1C=C[C@H](Oc2ccc(C(=O)OC)cc2)[C@@H](COC(=O)OCC)O1
Second: CCCCC#C[C@@H]1C=C[C@H](OC(C)=O)[C@@H](COC(C)=O)O1
The z-score of the first is higher: 5.53 for the first, 0.604 for the second.

First: Cc1ccc(S(=O)(=O)n2c3ccccc3c3nnc(C(=O)c4ccccc4)nc32)cc1
Second: C[C@H]1Cc2c(COc3ccccc3)nc3c(c2CO1)CN(CCOc1ccccc1)CC3
The z-score of the first is higher: 4.4 for the first, 3.74 for the second.

Going from `O=C(NN=C1C[C@@H](O)[C@@H](O)[C@@H]2[C@@H]3C(=O)N(Cc4ccccc4)C(=O)[C@@H]3CC[C@@H]12)OCc1ccccc1` to `O=C1[C@H]2[C@H]3[C@H](O)[C@H](O)CC(=NOCc4ccccc4)[C@@H]3CC[C@H]2C(=O)N1C[C@@H]1CCCO1`, the z-score falls from 1.91 to -0.132.

Going from `CC(C)[C@@H](OCc1ccccc1)[C@H](C)C=NOC[C@@H](O)COCc1ccco1` to `CC(C)=CCCC(C)=CCON=C1C[C@@H](O)[C@@H](O)[C@@H]2[C@@H]3C(=O)N(Cc4ccccc4)C(=O)[C@@H]3CC[C@H]12`, the z-score rises from 0.726 to 4.49.

First: CO[C@@H]1COC(=O)[C@@H](C)COC(=O)[C@@H](C)NC(=O)CC=C[C@@H]1C
Second: CO[C@@H]1COC(=O)[C@H](CCSC)NC(=O)CC=C[C@@H](C)COC(=O)[C@H](C)NC(=O)CC=C[C@H]1C
The z-score of the first is lower: -1.15 for the first, -0.0455 for the second.

Going from `CCCNC(=O)OC[C@H]1O[C@H](CCON=C(C)CCC(=O)OC[C@H]2O[C@H](c3ccccc3)C=C[C@@H]2Oc2ccc(OC)cc2)C=C[C@@H]1Oc1ccc(OC)cc1` to `C=CC[C@@H]1C=C[C@H](ON=C(C)CCN2CCc3nc(-c4ccccc4)c(-c4ccccc4)cc3C2)[C@@H](CO)O1`, the z-score rises from 2.17 to 4.53.

Compared with `CCOC(=O)NN=C1C[C@@H](O)[C@@H](O)[C@@H]2[C@@H]3C(=O)N(C(C)(C)C)C(=O)[C@@H]3CC[C@H]12`, `C#CCCCON=C1C[C@@H](O)[C@@H](O)[C@@H]2[C@@H]3C(=O)N(C(C)(C)C)C(=O)[C@@H]3CC[C@H]12` is higher in z-score: 0.521 for the first, 3.84 for the second.

Going from `C[C@@H](ON=C1[C@H]2CCn3c(=O)n(-c4ccccc4)c(=O)n3[C@H]2[C@H](O)[C@@H]2O[C@H]12)c1cn([C@@H]2COC[C@H]2O)nn1` to `CC(C)(C)N1C(=O)[C@H]2[C@H]3[C@H](O)[C@H](O)CC(=NOCc4ccccc4)[C@H]3CC[C@H]2C1=O`, the z-score rises from 0.595 to 4.05.

Going from `CC(=O)OC[C@H]1O[C@H](C#Cc2ccccc2)C=C[C@@H]1OC(C)=O` to `CON=CC[C@@H]1C=C[C@H](OC(C)=O)[C@@H](COC(C)=O)O1`, the z-score falls from 1.12 to 0.0262.

Going from `COC(=O)[C@H]1O[C@@H](c2c(OC)c(OC)c(C)c(OC)c2OC)[C@H](C)[C@@H](O)[C@H]1C` to `CC(C)CON=C1C[C@@H](O)[C@@H](O)[C@@H]2[C@@H]3C(=O)N(c4ccc(F)cc4F)C(=O)[C@@H]3CC[C@H]12`, the z-score rises from 0.516 to 1.17.

Going from `C[n+]1ccc(-c2ccc(CO)cc2)cc1` to `CC(C)=CCCC(C)=CCON=C1C[C@@H](O)[C@@H](O)[C@@H]2[C@@H]3C(=O)N(c4cccc(Oc5ccccc5)c4)C(=O)[C@@H]3CC[C@@H]12`, the z-score rises from -0.8 to 3.39.
